# Test results reported in PubChem BioAssay (NCI).
# This is part of a sample that, as a whole, favours compounds with a hit. Of some 79,000 tested, about 15% had one in any assay. Unmarked numbers belong to inactive results. Activity calls are given as the source filed them. Rule as the data show it: active = growth inhibition above about 70%; inactive = the rest.
# Assays:
# [1] = NCI Yeast Anticancer Drug Screen. Data for the rad50 strain (AID 155);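 also: 0% = growth of vehicle-only cultures of the same strain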; conditions: S. cerevisiae rad50 strain growth inhibition; at 50.0 µM; hits give high values
# How it was run: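 Growth of the mutant yeast was measured after compound exposure and referenced to vehicle-treated cultures.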
# [2] = NCI Yeast Anticancer Drug Screen. Data for the mec2-1 strain (AID 157); conditions: S. cerevisiae mec2-1 strain, at 50.0 µM, hits give high values
# How it was run: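 Mutant yeast (mec2-1) grown with compound; growth inhibition relative to vehicle control reported.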
# [3] = NCI Yeast Anticancer Drug Screen. Data for the sgs1 mgt1 strain (AID 161);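 also: 0% = growth of cultures given vehicle only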; conditions: S. cerevisiae sgs1 mgt1 strain, at 50.0 µM, hits give high values
# How it was run: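 This yeast growth screen uses a strain with defined DNA-repair lesions; compound-treated growth is compared with vehicle-treated growth.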
# [4] = NCI Yeast Anticancer Drug Screen. Data for the cln2 rad14 strain (AID 165);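 also: 0% = growth equal to vehicle treated cultures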; conditions: S. cerevisiae cln2 rad14 strain, at 50.0 µM, hits give high values
# How it was run: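 Readout is yeast growth inhibition versus vehicle-treated controls, using a strain with cln2 and rad14 alterations exposed to compound.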
# [5] = NCI Yeast Anticancer Drug Screen. Data for the bub3 strain (AID 167); conditions: S. cerevisiae bub3 mutant strain, at 50.0 µM, hits give high values
# How it was run: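 Whole-cell yeast assay. The mutant strain was incubated with compounds, and growth inhibition was determined by comparison with vehicle-treated cells.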
# [6] = NCI Yeast Anticancer Drug Screen. Data for the mlh1 rad18 strain (AID 175); conditions: S. cerevisiae mlh1 rad18 strain growth inhibition; at 50.0 µM; hits give high values
# How it was run: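 Genetically defined yeast (DNA repair-deficient) exposed to compounds; growth inhibition determined relative to vehicle.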
Structure (SMILES),growth inhibition [1],growth inhibition [2],growth inhibition [3],growth inhibition [4],growth inhibition [5],growth inhibition [6]
CCOC(=O)c1ccc(N=NC2Sc3nc4ccccc4n3C2=O)cc1 (stereo not given),-23.6%,-2.4%,-2.65%,-51.4%,21.8%,-6.3%
CC(=O)NC(CCCN)C(=O)NCc1ccccc1 (stereo not given),3.45%,-19.2%,-20.3%,17.5%,-3.45%,-22.6%
COc1ccc(C)cc1N,19.2%,-5.3%,-1.15%,24.4%,-3.2%,24.4%
Cc1ncc([N+](=O)[O-])n1CCNC(=O)CCCn1cnc([N+](=O)[O-])n1,-17.8%,-34%,-15.8%,-17.4%,-27.9%,-38.9%
COc1ccc(/C=C/c2c([N+](=O)[O-])c(=O)n(C)c(=O)n2C)cc1,-14.7%,0.95%,-3.1%,16.1%,2.65%,-10.2%
COc1ccc(Nc2nc3c(N)cc(C(F)(F)F)cc3nc2-c2ccccc2)cc1OC,0.5%,0.95%,-22.6%,-6.8%,-18.6%,-7.1%
O=C(Cc1ccccc1)NCc1ccc(Cl)cc1,3.75%,18.2%,34.1%,-5.7%,41.1%,27.4%
Cc1ccc(S(=O)(=O)NC(=O)C2S(=O)(=O)OCCOS2(=O)=O)cc1,-2.75%,4.15%,-7.1%,-1.85%,-11.3%,-16.4%
C=C(C)c1ccc2c(c1)C(=O)C[C@@H]1[C@](C)(C#N)CCC[C@]21C,-19.9%,-16.3%,32.2%,-52%,46.9%,-33.9%
Cc1ccc(O)cc1C(=O)O,-32%,-14.7%,-0.95%,8.05%,-3.75%,5.4%
COc1ccc(C2OCC3(O)C(c4ccc(OC)c(OC)c4)OCC23)cc1OC (stereo not given),-0.85%,-3.15%,-1.35%,19.4%,-9.8%,6.85%
C[C@@H](Oc1ccc(Oc2cnc3ccc(Cl)cc3n2)cc1)C(=O)O,15.8%,5.4%,4.2%,37.8%,15.2%,3.95%
NC(=O)C(O)C(O)CO (stereo not given),-8.8%,-9.35%,-15.2%,7.2%,-8.8%,-5.25%
Fc1ccc(CSC(=S)Nc2ccc(I)cc2)cc1,98.8% (active),99.2% (active),99.2% (active),99.2% (active),98.7% (active),99% (active)
COc1ccc2ncc(COC(C)=O)c(COC(C)=O)c2c1,-10.9%,-9.45%,-7.8%,14.7%,-12.4%,-8.4%
CC1=CCC2N=C(c3ccccc3)CC2(C)C1=O (stereo not given),27.4%,21.6%,24.3%,-11.3%,-46.2%,-16.6%
Nc1ccc2ccc3ccccc3c2c1,50.8%,5.6%,43.4%,31.8%,27.5%,44.2%
CN1Cc2ccccc2C1,0.75%,-3.5%,1.7%,10.4%,17.4%,5.55%
CCCC(C)(C#N)c1ccc(OC)cc1 (stereo not given),33.8%,13.2%,31.6%,1.65%,32.4%,-11.8%
CCOC(=O)c1sc(N)nc1C,-17.8%,-12.2%,-17.2%,-21.9%,-11.5%,0.35%

Structure (SMILES),growth inhibition [1],growth inhibition [2],growth inhibition [3],growth inhibition [4],growth inhibition [5],growth inhibition [6]
O=C(Cc1ccccc1)NN1C(=O)C(Cl)C1c1cc(Br)ccc1O (stereo not given),21%,30.1%,29.6%,-20.6%,25.2%,15.6%
Cn1nc2ccc([N+](=O)[O-])cc2[n+]1[O-],28.4%,-2.45%,-2.8%,-19.4%,0.05%,-17.2%
CCc1ccccc1NC(=S)NC1CCCCC1,-2.7%,-8.85%,0.05%,-18.5%,32.2%,-5.6%
C(=C/c1nnc2ncccn12)/c1ccccc1,-13.8%,-4.85%,-1.5%,-15.7%,0.05%,-5.4%
CC(=O)Nc1ccc2c(c1)Cc1cc(Cl)c(Cl)cc1-2,57.5%,-4.05%,31.7%,-17.1%,-3.7%,37.6%
COc1ccc(C2=CSC3=NC(C)(C)CC(C)=NN23)cc1,-16.8%,-8.2%,7.35%,29.2%,9.25%,-1.75%
CCCCCCCCCCCCCCCCOc1ccc(/C=N/Nc2ccccc2)cc1OC,-20.1%,-22.2%,-25.9%,0.95%,-32%,-13.6%
COC1=CCC2=C(C1)C1(C)CCCC(C)(CO)C1CC2 (stereo not given),3.1%,18.5%,-7.9%,3.4%,14%,58.2%
O=C1CN(CCCCl)CC(=O)N2Cc3ccccc3CN12,-9.05%,5.3%,-15.7%,-10.1%,-3.7%,-20.1%
CCC[CH2][Ge]([CH2]CCC)([CH2]CCC)[O]C(=O)CCl,-14.2%,31.7%,-4.75%,-52.9%,-13.2%,31.9%
CC1(c2ccccc2)CCCCC1OC(N)=O (stereo not given),4.3%,-21.9%,-13.9%,27.5%,7.2%,-5.15%
Cc1nc2c(c(-c3ccccc3)n1)Cc1ccccc1O2,-4.05%,-12.4%,7.55%,-10.5%,25.8%,0%
CC1=Nc2c(C)noc2CC(c2ccccc2O)C1 (stereo not given),-1.5%,-2.6%,-2.05%,27.2%,-15.8%,-5.35%
[Co+2].[NH-]C(Cc1ccc(O)cc1)C(=O)O.[NH-]C(Cc1ccc(O)cc1)C(=O)O (stereo not given),56.5%,10.2%,5.8%,16.3%,16%,34%
CC(=O)NC1C(OCC(=O)NC(C)C(=O)NC(CCC(=O)NCCCCCNc2ccc([N+](=O)[O-])c3[nH]c4ccccc4c(=O)c23)C(N)=O)C(O)C(CO)OC1(C)OCc1ccccc1 (stereo not given),-7.65%,-3.35%,1.05%,21.2%,-12.1%,18.1%
CCCCNC(=O)Oc1cccc2ccccc12,4.3%,-6.8%,7.7%,-4.35%,29.8%,-6.4%
O=C(CN1CCCCC1)c1ccc(CCc2ccc(C(=O)CN3CCCCC3)cc2)cc1,35%,11.3%,33.9%,-61.1%,6.5%,32.2%
CN(C)c1ccc2c(N(C)C)cc(N(C)C)[n+](C)c2c1,7.8%,-23.1%,-12.8%,15.2%,-2%,-22.4%
C=CCC(c1ccccc1)(c1ccccc1)c1ccccc1,-3.35%,5.25%,3.65%,3.55%,7.25%,8.25%
Cc1ccc(S(=O)(=O)NC2C(=O)c3ccccc3C(=O)C2n2ccnc2)cc1 (stereo not given),4.85%,-1.8%,0.75%,2.75%,7.8%,-21.5%
